Results filed as inconclusive are left out. Active and inactive are the calls of the source. Unless noted, calls follow the shape of the dose curve; as a rule, active = well fitted curve in either direction with a large enough effect (not every such curve was filed as active); inconclusive = small, poorly fitted or top-dose-only effect, or another doubt; inactive = flat fitted curve, though single readings scatter.
What was measured:
[1] = target: Lysosomal acid glucosylceramidase (Homo sapiens) (UniProt P04062); assay: Glucocerebrosidase-p2 (AID 348; in the data active = potency below about 10 µM; also: potency is read from the fitted curve at half-maximal effect); conditions: purified GBA, blue fluorogenic substrate, 40 min
Lysosomal acid glucosylceramidase (Homo sapiens), sequence (P04062 whole entry, looked up): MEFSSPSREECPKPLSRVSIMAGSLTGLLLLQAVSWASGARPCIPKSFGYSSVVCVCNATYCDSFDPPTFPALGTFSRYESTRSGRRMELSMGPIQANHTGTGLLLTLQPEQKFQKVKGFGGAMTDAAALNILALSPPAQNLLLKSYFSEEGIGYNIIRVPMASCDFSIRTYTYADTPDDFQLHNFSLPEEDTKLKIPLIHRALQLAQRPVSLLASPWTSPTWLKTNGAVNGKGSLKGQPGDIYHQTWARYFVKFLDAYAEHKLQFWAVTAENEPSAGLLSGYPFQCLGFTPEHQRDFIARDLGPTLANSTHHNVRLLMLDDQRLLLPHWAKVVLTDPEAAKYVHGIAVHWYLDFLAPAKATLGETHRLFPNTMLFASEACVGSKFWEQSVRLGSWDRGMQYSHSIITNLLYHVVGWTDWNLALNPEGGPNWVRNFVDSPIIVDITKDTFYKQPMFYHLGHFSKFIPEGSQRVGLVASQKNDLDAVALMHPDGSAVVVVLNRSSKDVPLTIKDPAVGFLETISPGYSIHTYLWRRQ
How it was run: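 Compounds titrated from 0.6 nM upwards against 0.2 nM enzyme in pH 5.9 citric acid/KH2PO4, taurocholate, tween-20; blue fluorogenic substrate 80 uM, 40 min room temperature, stopped and read Ex 365/Em 440 for AC50.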

[2] = AP1 Signaling Pathway (AID 357); conditions: ME-180 AP-1-bla reporter, EGF-induced, beta-lactamase ratio, 5 h; at 7.69 µM (top of the series) unless noted;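 also: ME-180 reporter cells stimulated with EGF at its EC50 level; % is scaled to controls: 0 for no effect and ±100 for the full control effect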
How it was run: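 A ratiometric CCF4 readout (405 nm excitation; 460 and 530 nm emission) quantified AP-1-driven beta-lactamase in ME-180 cells after 5 h with compound and EC50 EGF; AC50 values were derived for activators and inhibitors.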

[3] = Stat Signaling Pathway (AID 446); conditions: ME-180 (cervical carcinoma) SIE beta-lactamase reporter, IL-6 stimulated, 5 h; at 7.69 µM (top of the series) unless noted;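 also: ME-180 cervical cancer cells given 40 pM IL-6 alongside compound; SIE-controlled beta-lactamase reporter measured as 460/530 nm FRET emission ratio; % is scaled to controls: 0 for no effect and ±100 for the full control effect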
How it was run: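 IL-6/STAT signaling read in ME-180 cells via an SIE beta-lactamase reporter. Stimulus was 40 pM IL-6 (its AC50) for 5 hrs, so both activation and inhibition register.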

[4] = target: Glucocorticoid receptor (Homo sapiens) (UniProt P04150); assay: GR-EFC Redistribution (AID 451; calls by dose curve; also: potency is read from the fitted curve at half-maximal effect); conditions: CHO-K1 GR-EFC translocation, beta-gal luminescence, 2 h
Glucocorticoid receptor (Homo sapiens), sequence (P04150 whole entry, looked up, the tested form may be a part): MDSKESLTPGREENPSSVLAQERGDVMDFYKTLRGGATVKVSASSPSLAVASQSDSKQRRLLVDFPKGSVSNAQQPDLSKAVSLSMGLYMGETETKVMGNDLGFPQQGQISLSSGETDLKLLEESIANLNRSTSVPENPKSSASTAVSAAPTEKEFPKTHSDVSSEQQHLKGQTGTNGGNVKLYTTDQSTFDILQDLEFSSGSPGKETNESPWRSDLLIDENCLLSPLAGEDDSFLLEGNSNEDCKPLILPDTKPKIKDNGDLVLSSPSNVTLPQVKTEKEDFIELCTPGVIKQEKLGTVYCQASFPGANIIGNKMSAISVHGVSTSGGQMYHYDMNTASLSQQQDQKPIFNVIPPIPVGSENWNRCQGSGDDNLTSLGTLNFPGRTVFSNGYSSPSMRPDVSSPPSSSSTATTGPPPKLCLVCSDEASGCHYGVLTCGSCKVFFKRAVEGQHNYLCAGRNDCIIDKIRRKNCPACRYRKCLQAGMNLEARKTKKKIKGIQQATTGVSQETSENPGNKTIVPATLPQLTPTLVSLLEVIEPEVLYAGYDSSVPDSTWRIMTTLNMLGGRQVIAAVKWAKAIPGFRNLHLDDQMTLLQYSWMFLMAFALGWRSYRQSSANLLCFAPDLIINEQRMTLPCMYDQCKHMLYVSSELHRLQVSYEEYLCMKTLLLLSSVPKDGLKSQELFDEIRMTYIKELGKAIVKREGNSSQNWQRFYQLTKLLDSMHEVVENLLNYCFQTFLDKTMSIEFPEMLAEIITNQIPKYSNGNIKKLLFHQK
How it was run: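 Translocation of GR-ED fusion to nuclear EA restores b-gal, read by luminescence after 1 h room-temperature detection. Engineered CHO-K1 biosensor cells, 1,000/well, exposed 2 h at 37 C to titrations up to 46 uM final.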

[5] = target: Mitogen-activated protein kinase 10 (Mus musculus) (UniProt Q61831); assay: JNK3 AlphaScreen Assay (AID 530); conditions: JNK3 lysate, c-Jun phosphorylation; series mostly up to 57.1 µM;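 also: kinase came from lysate of stimulated human HepG2 cells; signal reports phosphorylation of biotinylated GST-cJun 1-79 at Ser73 with 10 µM ATP; % is scaled to controls: 0 for no effect and ±100 for the full control effect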
How it was run: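 Room-temperature AlphaScreen kinase assay; pre-activated HepG2 lysate as JNK3 source, biotin-GST-cJun(1-79) substrate, 10 uM ATP, compound 15 min preincubation.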

[6] = target: 3',5'-cyclic-AMP phosphodiesterase 4B (Homo sapiens) (UniProt Q07343); assay: qHTS Assay for Inhibitors of PDE-IV (AID 607; active = well fitted activation curve with a large enough effect in the main read-out, with a control signal flat, not every such curve was filed as active; also: % of control where 0% means no effect); conditions: HEK293 ACTOne CNG channel cells, membrane potential fluorescence; series mostly up to 22.9 µM
3',5'-cyclic-AMP phosphodiesterase 4B (Homo sapiens), sequence (Q07343 whole entry, looked up): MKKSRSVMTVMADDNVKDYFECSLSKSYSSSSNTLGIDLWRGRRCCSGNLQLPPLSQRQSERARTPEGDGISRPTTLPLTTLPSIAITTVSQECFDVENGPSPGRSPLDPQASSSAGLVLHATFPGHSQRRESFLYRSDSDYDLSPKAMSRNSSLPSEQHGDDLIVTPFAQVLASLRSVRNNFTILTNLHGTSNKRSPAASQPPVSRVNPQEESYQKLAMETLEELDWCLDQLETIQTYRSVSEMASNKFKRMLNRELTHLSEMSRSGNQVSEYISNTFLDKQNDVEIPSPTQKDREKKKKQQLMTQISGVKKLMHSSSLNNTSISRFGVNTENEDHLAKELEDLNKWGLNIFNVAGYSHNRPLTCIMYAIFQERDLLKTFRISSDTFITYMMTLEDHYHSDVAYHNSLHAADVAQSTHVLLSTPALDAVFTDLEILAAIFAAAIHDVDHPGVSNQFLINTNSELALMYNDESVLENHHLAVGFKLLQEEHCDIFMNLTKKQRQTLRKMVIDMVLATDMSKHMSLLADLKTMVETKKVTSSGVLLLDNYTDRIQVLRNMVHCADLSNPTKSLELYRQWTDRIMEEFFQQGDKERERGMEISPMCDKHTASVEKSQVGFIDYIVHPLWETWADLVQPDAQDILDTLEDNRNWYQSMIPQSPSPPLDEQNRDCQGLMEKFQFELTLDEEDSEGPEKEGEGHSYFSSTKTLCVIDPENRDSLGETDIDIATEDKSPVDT
How it was run: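 Live HEK293 cells with a modified cyclic nucleotide-gated (CNG) channel report intracellular cAMP via membrane-potential dye fluorescence (ex 535/em 590 nm). Endogenous PDE-IV was targeted. Compounds were tested at up to 22.9 uM final; RO 20-1724 100 uM served as control.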

[7] = qHTS Assay for Lipid Storage Modulators (AID 1519; calls by dose curve); conditions: Drosophila S3 cells, BODIPY lipid droplet/cell ratio, laser cytometry, cells loaded with oleic acid; for activity change, negative = inhibition: at 57.5 µM (top of the series)
How it was run: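 Cells seeded at 5,000 per well were treated with compounds over a concentration series and loaded with oleic acid (400 uM, as added). Lipid droplet fluorescence (488 nm excitation, 500-530 nm channel) was read by laser-scanning cytometry and normalized to 20 uM Triacsin C.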

[8] = Primary qHTS for small molecule stabilizers of the endoplasmic reticulum resident proteome: Secreted ER Calcium Modulated Protein (SERCaMP) assay (AID 1508630; active = well fitted inhibition curve with a large enough effect; also: % is scaled to controls: 0 for no effect and ±100 for the full control effect); conditions: SH-SY5Y GLuc-SERCaMP (Gaussia luciferase released on ER calcium loss) secretion, thapsigargin, luminescence; series mostly up to 38.4 µM
How it was run: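 GLuc-SERCaMP-expressing SH-SY5Y cells, pretreated 16 h with compound, are challenged with thapsigargin to empty ER calcium stores; after 4 h, coelenterazine is added directly to the medium and luminescence is imaged.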

[9] = measured here: cell count channel max response
[10] = measured here: lipid channel max response

CN1CC[C@@]2(CCCN(S(=O)(=O)c3ccccc3)C2)C1
6.91%: max response [7, 9]
inactive: Potency [1] > 11.4 µM | activity change, negative = inhibition [2] -25.8% | activity, negative = inhibition [3] 3.36% | Potency [4] > 46 µM | Potency [5] | Potency [6] | activity change, negative = inhibition [7] 5.6% | outcome [8]
16.3%: max response [7, 10]

COCC(=O)N1CCC[C@@]2(CCN(c3ccncc3)C2)C1
inactive: Potency [1] > 11.4 µM | activity change, negative = inhibition [2] -10.7% | activity, negative = inhibition [3] 5.19% | Potency [4] > 46 µM | Potency [5] | Potency [6] | activity change, negative = inhibition [7] 1.37% | outcome [8]
3.63%: max response [7, 10]
-0.218%: max response [7, 9]

O=C(c1ccncc1)N1CCC2(CCCN(c3ccccn3)C2)CC1
19.9%: max response [7, 10]
inactive: Potency [1] > 11.4 µM | activity change, negative = inhibition [2] -11.7% | activity, negative = inhibition [3] 4.12% | Potency [4] > 46 µM | Potency [5] | Potency [6] | activity change, negative = inhibition [7] 7.75% | outcome [8]
10.2%: max response [7, 9]

COC(=O)N1CCC2(CCCN(c3ccncc3)C2)CC1
inactive: Potency [1] > 11.4 µM | activity change, negative = inhibition [2] -3.28% | activity, negative = inhibition [3] 5.05% | Potency [4] > 46 µM | Potency [5] | Potency [6] | activity change, negative = inhibition [7] 5.16% | outcome [8]
21.3%: max response [7, 9]
29.2%: max response [7, 10]

Cn1cccc1C(=O)N1CCC2(CCN(Cc3ccc(C#N)cc3)CC2)CC1
inactive: Potency [1] > 11.4 µM | activity change, negative = inhibition [2] 11.1% | activity, negative = inhibition [3] -2.38% | Potency [4] > 46 µM | Potency [5] | Potency [6] | activity change, negative = inhibition [7] 0.873% | outcome [8]
7.43%: max response [7, 9]
9.77%: max response [7, 10]

O=C(c1cccc(F)c1)N1CCC2(CCCN(c3ccncc3)C2)CC1
inactive: Potency [1] > 11.4 µM | activity change, negative = inhibition [2] 8.58% | activity, negative = inhibition [3] -8.19% | Potency [4] > 46 µM | Potency [5] | Potency [6] | activity change, negative = inhibition [7] 3.69% | outcome [8]
16.5%: max response [7, 10]
9.25%: max response [7, 9]

Cn1cccc1C(=O)N1CCC2(CC1)CCN(c1ccncc1)CC2
2.95%: max response [7, 10]
inactive: Potency [1] > 11.4 µM | activity change, negative = inhibition [2] -0.611% | activity, negative = inhibition [3] 6.85% | Potency [4] > 46 µM | Potency [5] | Potency [6] | activity change, negative = inhibition [7] 1.02% | outcome [8]
-0.0216%: max response [7, 9]

N#Cc1ccc(CN2CCC3(CCNCC3)CC2)cc1
inactive: Potency [1] > 11.4 µM | activity change, negative = inhibition [2] 1.45% | activity, negative = inhibition [3] 2.48% | Potency [4] > 46 µM | Potency [5] | Potency [6] | activity change, negative = inhibition [7] 1.87% | outcome [8]
9.11%: max response [7, 9]
14.9%: max response [7, 10]

O=C(c1csnn1)N1CCC2(CCCN(c3ccncc3)C2)CC1
inactive: Potency [1] > 11.4 µM | activity change, negative = inhibition [2] -17.6% | activity, negative = inhibition [3] -10.5% | Potency [4] > 46 µM | Potency [5] | Potency [6] | activity change, negative = inhibition [7] -0.384% | outcome [8]
-0.685%: max response [7, 10]
0.465%: max response [7, 9]

N#Cc1ccc(CN2CCCC3(CCN(C(=O)c4ccco4)CC3)C2)cc1
-5.31%: max response [7, 9]
-10.9%: max response [7, 10]
inactive: Potency [1] > 11.4 µM | activity change, negative = inhibition [2] -7.19% | activity, negative = inhibition [3] 4.81% | Potency [4] > 46 µM | Potency [5] | Potency [6] | activity change, negative = inhibition [7] -5.76% | outcome [8]

COCC(=O)N1CCC2(CCN(Cc3ccccc3)CC2)CC1
inactive: Potency [1] > 11.4 µM | activity change, negative = inhibition [2] -10.9% | activity, negative = inhibition [3] -3.84% | Potency [4] > 46 µM | Potency [5] | Potency [6] | activity change, negative = inhibition [7] 1.52% | outcome [8]
2.79%: max response [7, 9]
9.37%: max response [7, 10]

COc1ccc(C(=O)N2CCC3(CCN(Cc4ccccc4)CC3)CC2)cc1
7.94%: max response [7, 10]
inactive: Potency [1] > 11.4 µM | activity change, negative = inhibition [2] -0.685% | activity, negative = inhibition [3] 0.0273% | Potency [4] > 46 µM | Potency [5] | Potency [6] | activity change, negative = inhibition [7] 0.635% | outcome [8]
-0.0682%: max response [7, 9]

COc1ccc(C(=O)N2CCC3(CC2)CN(CC(C)C)C3)cc1
21.1%: max response [7, 10]
16.1%: max response [7, 9]
inactive: Potency [1] > 11.4 µM | activity change, negative = inhibition [2] 1.62% | activity, negative = inhibition [3] 6.78% | Potency [4] > 46 µM | Potency [5] | Potency [6] | activity change, negative = inhibition [7] 3.28% | outcome [8]

CS(=O)(=O)N1CCC2(CCCN(Cc3ccc(C#N)cc3)C2)CC1
inactive: Potency [1] > 11.4 µM | activity change, negative = inhibition [2] -16.1% | activity, negative = inhibition [3] -15% | Potency [4] > 46 µM | Potency [5] | Potency [6] | activity change, negative = inhibition [7] 1.06% | outcome [8]
-8.06%: max response [7, 9]
-6.26%: max response [7, 10]

N#Cc1cccc(NC(=O)N2CC3(CCN(C(=O)c4ccco4)CC3)C2)c1
inactive: Potency [1] > 11.4 µM | activity change, negative = inhibition [2] -10.9% | activity, negative = inhibition [3] 19.7% | Potency [4] > 46 µM | Potency [5] | Potency [6] | activity change, negative = inhibition [7] 4.67% | outcome [8]
3.49%: max response [7, 9]
11.7%: max response [7, 10]

COc1ccc(C(=O)N2CCC3(CCN(CC(C)C)CC3)CC2)cc1
-10.1%: max response [7, 9]
-11.3%: max response [7, 10]
inactive: Potency [1] > 11.4 µM | activity change, negative = inhibition [2] -18% | activity, negative = inhibition [3] -2.75% | Potency [4] > 46 µM | Potency [5] | Potency [6] | activity change, negative = inhibition [7] -2.62% | outcome [8]

Reference: PubChem BioAssay (NCATS)
